# Results reported in the supplement of paper PMC6411743.
# ± gives the standard deviation of the averaged measurements. Targets with the largest changes are over-represented here; the source holds about 5,400 in all.
# Compound: Nc1nc2c(ncn2[C@@H]2O[C@H](COP(=O)(O)OP(=O)(O)OP(=O)(O)O)[C@@H](O)[C@H]2O)c(=O)[nH]1 [guanosine triphosphate]
# Test: NP40-soluble protein abundance relative to vehicle (solubility fold change) (ratio); higher = more soluble protein in presence of GTP
# Method: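 Solubility proteome profiling in Jurkat crude lysate. Lysate was treated with Mg-GTP (0.1-10 mM) for 10 min at room temperature and 3 min at 37 °C, then solubilised with 0.8% NP40 and benzonase, followed by ultracentrifugation. Proteins were quantified by TMT10 LC-MS/MS; the value is the NP40-soluble abundance relative to the NP40-processed vehicle, from 3 independent experiments.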
# UniProt P17900, sequence (P17900 whole entry): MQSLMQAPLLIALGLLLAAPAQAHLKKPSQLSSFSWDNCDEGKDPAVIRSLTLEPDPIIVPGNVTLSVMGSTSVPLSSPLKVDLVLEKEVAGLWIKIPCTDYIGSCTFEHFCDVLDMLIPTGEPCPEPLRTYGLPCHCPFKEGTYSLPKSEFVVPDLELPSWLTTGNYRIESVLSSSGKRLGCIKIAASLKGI
# UniProt P22830, sequence (P22830 whole entry, one chain of several): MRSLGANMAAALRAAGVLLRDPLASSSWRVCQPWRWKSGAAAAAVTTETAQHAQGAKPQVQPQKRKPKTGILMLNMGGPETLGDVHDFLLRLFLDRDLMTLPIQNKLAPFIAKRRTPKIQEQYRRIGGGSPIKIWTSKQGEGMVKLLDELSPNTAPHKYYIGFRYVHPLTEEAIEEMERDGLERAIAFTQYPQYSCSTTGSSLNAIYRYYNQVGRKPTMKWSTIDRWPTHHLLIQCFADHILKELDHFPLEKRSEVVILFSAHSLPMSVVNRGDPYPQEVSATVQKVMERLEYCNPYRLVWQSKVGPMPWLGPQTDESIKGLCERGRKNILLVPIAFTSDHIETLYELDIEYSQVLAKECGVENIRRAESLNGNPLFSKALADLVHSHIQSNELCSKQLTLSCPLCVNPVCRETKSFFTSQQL
# UniProt P51114, sequence (P51114 whole entry): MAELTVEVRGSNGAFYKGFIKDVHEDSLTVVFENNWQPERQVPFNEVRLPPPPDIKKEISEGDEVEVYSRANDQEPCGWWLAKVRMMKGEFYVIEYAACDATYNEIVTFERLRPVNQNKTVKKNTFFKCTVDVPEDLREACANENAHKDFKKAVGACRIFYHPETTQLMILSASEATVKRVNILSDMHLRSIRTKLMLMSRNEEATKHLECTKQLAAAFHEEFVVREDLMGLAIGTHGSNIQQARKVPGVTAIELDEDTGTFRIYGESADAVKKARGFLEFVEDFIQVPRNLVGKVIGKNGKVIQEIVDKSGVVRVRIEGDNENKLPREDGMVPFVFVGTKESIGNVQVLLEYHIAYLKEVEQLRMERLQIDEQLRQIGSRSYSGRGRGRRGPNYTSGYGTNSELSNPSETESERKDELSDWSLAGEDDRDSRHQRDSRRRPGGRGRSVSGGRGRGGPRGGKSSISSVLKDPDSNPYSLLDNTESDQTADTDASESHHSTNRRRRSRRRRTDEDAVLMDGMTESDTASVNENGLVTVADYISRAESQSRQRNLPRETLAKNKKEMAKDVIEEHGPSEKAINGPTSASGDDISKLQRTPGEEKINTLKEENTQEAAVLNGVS
# UniProt O60861, sequence (O60861 whole entry): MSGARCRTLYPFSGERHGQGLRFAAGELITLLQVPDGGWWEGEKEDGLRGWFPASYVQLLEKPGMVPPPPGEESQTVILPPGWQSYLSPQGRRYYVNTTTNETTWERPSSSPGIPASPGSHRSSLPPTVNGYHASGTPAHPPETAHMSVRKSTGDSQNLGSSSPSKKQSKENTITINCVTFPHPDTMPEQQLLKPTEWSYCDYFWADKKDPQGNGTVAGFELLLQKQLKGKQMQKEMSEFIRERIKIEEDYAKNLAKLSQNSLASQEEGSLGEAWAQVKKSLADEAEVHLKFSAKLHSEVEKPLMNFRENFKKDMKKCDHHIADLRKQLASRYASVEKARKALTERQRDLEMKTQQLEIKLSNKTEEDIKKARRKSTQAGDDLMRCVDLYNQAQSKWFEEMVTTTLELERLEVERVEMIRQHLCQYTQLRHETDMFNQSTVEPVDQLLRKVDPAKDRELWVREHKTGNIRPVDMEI
# UniProt P30405, sequence (P30405 whole entry): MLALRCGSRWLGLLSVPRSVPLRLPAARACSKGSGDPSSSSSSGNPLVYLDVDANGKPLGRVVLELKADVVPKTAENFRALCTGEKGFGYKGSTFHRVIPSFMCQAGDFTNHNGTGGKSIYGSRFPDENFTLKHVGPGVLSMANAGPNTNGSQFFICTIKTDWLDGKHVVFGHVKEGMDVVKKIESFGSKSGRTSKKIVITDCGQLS
Target,NP40-soluble protein abundance (concentration: 0.1mM),NP40-soluble protein abundance (concentration: 0.5mM),NP40-soluble protein abundance (concentration: 1mM),NP40-soluble protein abundance (concentration: 2mM),NP40-soluble protein abundance (concentration: 4mM),NP40-soluble protein abundance (concentration: 6mM),NP40-soluble protein abundance (concentration: 8mM),NP40-soluble protein abundance (concentration: 10mM)
UniProt O60861|O60861-1|O60861-4,1 ± 0.02,1.01 ± 0.071,1.01 ± 0.047,0.94 ± 0.063,0.935 ± 0.035,0.929 ± 0.04,0.978 ± 0.046,0.888 ± 0.06
PPIF (UniProt P30405),0.881 ± 0.08,0.902 ± 0.067,0.863 ± 0.064,0.876 ± 0.078,0.853 ± 0.091,0.868 ± 0.087,0.836 ± 0.11,0.887 ± 0.079
FXR1 (UniProt P51114),1.13 ± 0.11,1.23 ± 0.075,1.31 ± 0.042,1.54 ± 0.07,1.885 ± 0.0094,2.02 ± 0.03,2.16 ± 0.091,2.28 ± 0.13
K7EPN2|P22830|P22830-2 (UniProt P22830),1.06 ± 0.013,1.06 ± 0.034,0.972 ± 0.015,0.945 ± 0.055,0.958 ± 0.039,0.939 ± 0.03,0.928 ± 0.043,0.885 ± 0.05
GM2A (UniProt P17900),0.851 ± 0.015,0.931 ± 0.022,0.876 ± 0.013,0.923 ± 0.1,0.853 ± 0.042,0.859 ± 0.013,0.856 ± 0.12,0.927 ± 0.067
